Measured values published in PubChem BioAssay AID1159580 (chemical genetic matrix, 2015).
Where “and” joins values, the source holds several entries; their conditions need not be identical. Equal values may be shown once. The campaign covered roughly 5,500 compounds. About 2,000 (36%) were called active. Another 18% or so got no clear call; they are omitted. Cut-off read from the data, not from the text of the source: active = normalized growth mostly below about 0.91 (no sharp cut-off); inconclusive = no clear call, values can overlap the other calls; inactive = mostly above about 0.92. The list shows a part of the results.

Experiment: chemical genetic growth profiling, strain panel (AID 1159580);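 note: tested at 20 µM; growth read once vehicle control cultures reached saturation at 30 °C; 1 = growth at the plate median or of vehicle wells; lower values mean less growth of the strain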
Conditions: S. cerevisiae deletion strains, growth OD

Measured: normalized growth

CN1CCC[C@H]1c1cccnc1
inactive: locus YAL013W, strain DEP1, active compounds read low 0.998 | locus YAL021C, strain ccr4, active compounds read low 1.02 | locus YAL026C, strain drs2, active compounds read low 1.03 | locus YAL030W, strain snc1, active compounds read low 1.02 | locus YBL061C, strain skt5, active compounds read low 1.03 | locus YBR009C, strain hhf1, active compounds read low 1.02 | locus YBR021W, strain FUR4, active compounds read low 0.968 | locus YBR023C, strain chs3, active compounds read low 1.05 | locus YBR171W, strain sec66, active compounds read low 1.05 | locus YBR229C, strain ROT2, active compounds read low 0.992 | locus YBR231C, strain swc5, active compounds read low 1.02 | locus YBR279W, strain paf1, active compounds read low 1.02 | locus YCL011C, strain gbp2, active compounds read low 1.03 | locus YCL016C, strain dcc1, active compounds read low 1.03 | locus YCL029C, strain bik1, active compounds read low 0.995 | locus YCL061C, strain MRC1, active compounds read low 1 | locus YCL069W, strain vba3, active compounds read low 1.04 | locus YCR088W, strain abp1, active compounds read low 1.02 | locus YDL005C, strain med2, active compounds read low 1.03 | locus YDL035C, strain GPR1, active compounds read low 1.01 | locus YDL040C, strain nat1, active compounds read low 1.02 | locus YDL074C, strain BRE1, active compounds read low 1.03 | locus YDL101C, strain DUN1, active compounds read low 0.994 | locus YDL134C, strain PPH21, active compounds read low 0.994 | locus YDL185W, strain tfp1, active compounds read low 0.983 | locus YDL192W, strain arf1, active compounds read low 0.997 | locus YDR001C, strain nth1, active compounds read low 1.03 | locus YDR069C, strain doa4, active compounds read low 1.02 | locus YDR101C, strain arx1, active compounds read low 1 | locus YDR137W, strain rgp1, active compounds read low 1.05 | locus YDR150W, strain NUM1, active compounds read low 0.999 | locus YDR159W, strain sac3, active compounds read low 1 | locus YDR162C, strain NBP2, active compounds read low 1.03 | locus YDR195W, strain ref2 1.02 | locus YDR297W, strain sur2, active compounds read low 1.02 | locus YDR318W, strain mcm21, active compounds read low 0.983 | locus YDR334W, strain swr1, active compounds read low 1.03 | locus YDR335W, strain msn5, active compounds read low 1.03 | locus YDR388W, active compounds read low 0.996 | locus YDR392W, strain spt3, active compounds read low 0.964 | locus YDR502C, strain sam2, active compounds read low 1 | locus YEL003W, strain gim4, active compounds read low 1.02 | locus YEL037C, strain rad23, active compounds read low 1.03 | locus YEL061C, strain CIN8 (second series), active compounds read low 1.03 | locus YEL061C, strain CIN8, active compounds read low 0.993 | locus YER015W, strain faa2, active compounds read low 1.03 | locus YER016W, strain bim1, active compounds read low 1.02 | locus YER110C, active compounds read low 0.985 | locus YER111C, strain swi4, active compounds read low 1.04 | locus YER155C, strain BEM2 (second series), active compounds read low 0.991 | locus YER155C, strain BEM2, active compounds read low 0.992 | locus YER167W, strain BCK2, active compounds read low 0.98 | locus YFR010W, strain ubp6, active compounds read low 1.03 | locus YGL078C, strain dbp3, active compounds read low 0.994 | locus YGL086W, strain mad1, active compounds read low 0.969 | locus YGL167C, strain pmr1, active compounds read low 1.04 | locus YGL173C, strain kem1, active compounds read low 1.03 | locus YGL227W, strain vid30, active compounds read low 1.04 | locus YGL240W, strain doc1, active compounds read low 1 | locus YGL248W, strain PDE1, active compounds read low 0.985 | locus YGL253W, strain hxk2, active compounds read low 1.04 | locus YGR078C, strain PAC10, active compounds read low 1.04 | locus YGR135W, strain pre9, active compounds read low 1 | locus YGR229C, strain SMI1, active compounds read low 1.02 | locus YGR252W, strain gcn5, active compounds read low 0.949 | locus YHR013C, strain ard1, active compounds read low 1.06 | locus YHR027C, strain rpn1, active compounds read low 1.03 | locus YHR030C, strain SLT2, active compounds read low 0.991 and 0.959 | locus YHR079C, strain IRE1 (second series), active compounds read low 0.996 | locus YHR079C, strain IRE1, active compounds read low 1.03 | locus YHR094C, strain hxt1, active compounds read low 0.989 | locus YHR129C, strain ARP1, active compounds read low 0.99 | locus YHR142W, strain chs7, active compounds read low 1.06 | locus YHR200W, strain rpn10, active compounds read low 0.981 | locus YIL066C, strain RNR3, active compounds read low 0.985 | locus YIL073C, strain SPO22, active compounds read low 0.968 | locus YIL125W, strain kgd1, active compounds read low 0.997 | locus YIR030C, strain dcg1, active compounds read low 0.995 | locus YJL092W, strain hpr5, active compounds read low 1.02 | locus YJL095W, strain BCK1 (second series), active compounds read low 1.02 | locus YJL095W, strain BCK1, active compounds read low 1.01 and 0.947 | locus YJL115W, strain asf1, active compounds read low 1.02 | locus YJL129C, strain trk1, active compounds read low 1.07 | locus YJL134W, strain LCB3, active compounds read low 0.989 | locus YJL154C, strain vps35, active compounds read low 1.02 | locus YJL164C, strain tpk1, active compounds read low 1.02 | locus YJL166W, strain qcr8, active compounds read low 1.03 | locus YJL168C, strain set2, active compounds read low 0.994 | locus YJL187C, strain SWE1 (second series), active compounds read low 0.997 | locus YJL187C, strain SWE1, active compounds read low 1.02 | locus YJR043C, strain POL32, active compounds read low 0.995 | locus YJR066W, strain TOR1, active compounds read low 0.943
